Experimental data reported in PubChem BioAssay (NCATS).
Several values for one entry are separate records, joined by “and”; a condition that tells them apart may be missing. Equal values may be shown once. Results filed as inconclusive are left out. Activity calls are given as the source filed them. Unless noted, the call rests on the fitted dose curve.

Biological target: Peroxisome proliferator-activated receptor delta (Homo sapiens) (UniProt Q03181)
Assay: qHTS assay for small molecule antagonists of peroxisome proliferator-activated receptor delta signaling (AID 588535; active means well fitted inhibition curve with a large enough effect in the signal ratio, with a control signal flat, not every such curve was filed as active; the % refers to the signal ratio)
Settings: HEK293T PPARd-UAS-bla, beta-lactamase FRET ratio, 18 h; series mostly up to 76.7 µM; activity change, negative = inhibition: at the top concentration
Procedure, shortened: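 Reporter: UAS-bla under PPAR-delta response element, HEK293T host. Medium: 2% charcoal/dextran FBS. Dosing: titration, 18 hrs, 37 C. Detection: CCF4, 2 hrs RT, 405 ex/460 and 530 em.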

Chain of Peroxisome proliferator-activated receptor delta (Homo sapiens) (Q03181 whole entry, looked up): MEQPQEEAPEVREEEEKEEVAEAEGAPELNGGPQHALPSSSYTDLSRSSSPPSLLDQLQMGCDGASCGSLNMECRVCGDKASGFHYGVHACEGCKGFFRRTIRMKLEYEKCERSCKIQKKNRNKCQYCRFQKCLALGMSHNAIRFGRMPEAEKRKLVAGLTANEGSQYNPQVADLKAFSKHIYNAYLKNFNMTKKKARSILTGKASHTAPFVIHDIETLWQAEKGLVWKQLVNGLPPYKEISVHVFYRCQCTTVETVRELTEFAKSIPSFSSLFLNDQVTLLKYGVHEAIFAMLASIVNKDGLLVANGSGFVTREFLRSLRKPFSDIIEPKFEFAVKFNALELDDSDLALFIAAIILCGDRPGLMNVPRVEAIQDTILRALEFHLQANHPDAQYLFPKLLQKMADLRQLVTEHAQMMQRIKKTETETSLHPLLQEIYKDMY

Row | Compound | activity change, negative = inhibition | Potency
1 | O=C(O)COc1ccc(Cl)cc1 | -15.5% (inactive) | –
2 | CCC(CC)Nc1c([N+](=O)[O-])cc(C)c(C)c1[N+](=O)[O-] | 8.42% (inactive) | –
3 | C1=Cc2cccc3cccc1c23 | 11.4% (inactive) | –
4 | c1ccccc1 | – | inactive
5 | CCOP(=O)(OCC)Oc1ccc([N+](=O)[O-])cc1 | -12.1% (inactive) | –
6 | [CH3][Sn]([Cl])([Cl])[Cl] | 16.1% (inactive) | –
7 | CCC(C)Nc1c([N+](=O)[O-])cc(C(C)(C)C)cc1[N+](=O)[O-] (configuration not stated) | 21.9% (inactive) | –

Biological target: Peroxisome proliferator-activated receptor gamma (Homo sapiens) (UniProt P37231)
Sequence (P37231 whole entry, looked up): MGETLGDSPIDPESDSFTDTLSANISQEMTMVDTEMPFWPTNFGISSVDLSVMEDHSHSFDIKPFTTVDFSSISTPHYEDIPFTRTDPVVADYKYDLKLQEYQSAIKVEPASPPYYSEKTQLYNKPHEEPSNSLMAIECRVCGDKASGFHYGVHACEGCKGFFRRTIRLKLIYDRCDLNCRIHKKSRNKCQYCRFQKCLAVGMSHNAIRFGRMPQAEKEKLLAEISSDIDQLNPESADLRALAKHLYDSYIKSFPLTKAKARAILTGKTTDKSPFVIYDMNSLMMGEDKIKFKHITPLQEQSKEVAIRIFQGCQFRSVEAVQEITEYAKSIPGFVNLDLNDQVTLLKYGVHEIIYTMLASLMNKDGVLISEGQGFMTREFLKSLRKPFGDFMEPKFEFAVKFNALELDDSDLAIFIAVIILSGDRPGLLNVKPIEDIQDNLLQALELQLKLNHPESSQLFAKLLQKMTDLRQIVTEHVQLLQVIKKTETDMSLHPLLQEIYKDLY
Assay: qHTS assay for small molecule agonists of peroxisome proliferator-activated receptor gamma signaling (AID 588536; active means well fitted curve in the direction sought with a large enough effect in the signal ratio, with a control signal flat, not every such curve was filed as active; the % refers to the signal ratio;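 further: 0% = DMSO basal wells and 100% = rosiglitazone at 2 µM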)
Settings: HEK293 PPARg-UAS-bla, beta-lactamase ratio, 16 h; series mostly up to 76.7 µM; activation: at the top concentration
Procedure, shortened: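 Test agents, titrated, stimulated HEK293 UAS-bla cells overnight (16 h, 37 C). Substrate CCF4 was then added for two hours at room temperature before fluorescence reading.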

Row | Compound | activation
8 | O=C(O)COc1ccc(Cl)cc1 | -1.64% (inactive)
9 | Cc1ccc(-c2c(Cl)nc(C#N)n2S(=O)(=O)N(C)C)cc1 | 6.22% (inactive)
10 | CCC(CC)Nc1c([N+](=O)[O-])cc(C)c(C)c1[N+](=O)[O-] | -0.942% (inactive)
11 | C1=Cc2cccc3cccc1c23 | -3.92% (inactive)
12 | [CH3][Sn]([Cl])([Cl])[Cl] | -3.29% (inactive)
13 | CCC(C)(c1ccc(O)cc1)c1ccc(O)cc1 | -8.01% (inactive)
14 | CCC(C)Nc1c([N+](=O)[O-])cc(C(C)(C)C)cc1[N+](=O)[O-] (configuration not stated) | 3.16% (inactive)

Biological target: Peroxisome proliferator-activated receptor gamma (Homo sapiens) (UniProt P37231)
Assay: qHTS assay for small molecule antagonists of peroxisome proliferator-activated receptor gamma signaling (AID 588537; active means well fitted inhibition curve with a large enough effect in the signal ratio, with a control signal flat, not every such curve was filed as active; the % refers to the signal ratio;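 further: reporter cells co-stimulated with 50 nM rosiglitazone agonist during compound treatment; % of control where 0% means no effect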)
Settings: HEK293 PPARg-UAS-bla, beta-lactamase ratio, antagonist mode; series mostly up to 76.8 µM; activity, negative = inhibition: at the top concentration
Procedure, shortened: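 We seeded GeneBLAzer HEK293 reporter cells at 3000 per well, allowed 6-6.5 h attachment at 37 C, then co-treated with test compound titrations and 50 nM rosiglitazone overnight (16 h). Inhibition was quantified from 460/530 nm emission ratios.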

Row | Compound | activity, negative = inhibition
15 | Nc1cccc(C(F)(F)F)c1 | 9.67% (inactive)
16 | C[Si](Cn1cncn1)(c1ccc(F)cc1)c1ccc(F)cc1 | -15.8% (inactive)
17 | C1=Cc2cccc3cccc1c23 | 13.1% (inactive)
18 | [CH3][Sn]([Cl])([Cl])[Cl] | 2.68% (inactive)
19 | CCC(C)(c1ccc(O)cc1)c1ccc(O)cc1 | -16.1% (inactive)

Biological target: Vitamin D3 receptor (Homo sapiens) (UniProt P11473)
Sequence (P11473 whole entry, looked up): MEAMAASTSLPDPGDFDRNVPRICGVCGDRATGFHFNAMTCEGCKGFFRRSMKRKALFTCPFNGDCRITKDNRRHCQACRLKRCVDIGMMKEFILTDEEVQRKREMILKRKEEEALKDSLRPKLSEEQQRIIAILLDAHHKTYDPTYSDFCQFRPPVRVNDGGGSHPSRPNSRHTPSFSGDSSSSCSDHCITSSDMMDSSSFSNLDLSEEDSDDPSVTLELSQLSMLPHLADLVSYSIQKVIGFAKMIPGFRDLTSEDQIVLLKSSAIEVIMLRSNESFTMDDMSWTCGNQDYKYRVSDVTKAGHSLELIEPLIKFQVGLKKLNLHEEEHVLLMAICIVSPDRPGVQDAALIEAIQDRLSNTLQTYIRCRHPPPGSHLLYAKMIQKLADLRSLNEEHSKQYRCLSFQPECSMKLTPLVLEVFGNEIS
Assay: qHTS assay for small molecule antagonists of vitamin D receptor signaling (AID 588541); further: potency means the concentration at half of the fitted maximal effect;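 on activity change, negative = inhibition: receptor activated by calcitriol during compound treatment; on the % scale 0 is the no-effect control and ±100 the full control effect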
Settings: HEK293T VDR-UAS-bla, beta-lactamase ratio, antagonist mode; series mostly up to 76.7 µM; activity change, negative = inhibition: at the top concentration
Procedure, shortened: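 VDR-UAS-bla HEK293T cells (2000/well, 2% charcoal-stripped FBS) were treated with titrated compounds plus 1-alpha,25-dihydroxyvitamin D3 (50 nM or 3 nM final) for 16 h at 37 C. CCF4 beta-lactamase fluorescence was read; Hill fits gave IC50.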

Row | Compound | activity change, negative = inhibition | Potency
20 | CCC(CC)Nc1c([N+](=O)[O-])cc(C)c(C)c1[N+](=O)[O-] | -5.01% (inactive) | –
21 | C1=Cc2cccc3cccc1c23 | 6.36% (inactive) | –
22 | O=[N+]([O-])c1cc(C(F)(F)F)c(Cl)c([N+](=O)[O-])c1Nc1ncc(C(F)(F)F)cc1Cl | – | 22.4 µM (active)
23 | [CH3][Sn]([Cl])([Cl])[Cl] | 5.13% (inactive) | –
24 | CCC[CH2][Sn]([CH2]CCC)([CH2]CCC)[O][Sn]([CH2]CCC)([CH2]CCC)[CH2]CCC | – | 22.4 µM (active)
25 | CCC(C)Nc1c([N+](=O)[O-])cc(C(C)(C)C)cc1[N+](=O)[O-] (configuration not stated) | 4.84% (inactive) | –

Biological target: Vitamin D3 receptor (Homo sapiens) (UniProt P11473)
Assay: qHTS assay for small molecule agonists of vitamin D receptor signaling (AID 588543);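 further: 0% = DMSO basal and 100% = reference agonist control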
Settings: HEK293T VDR-UAS-bla, beta-lactamase ratio, 16 h; series mostly up to 76.8 µM; activation: at the top concentration
Procedure, shortened: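 qHTS in agonist mode: compound titrations stimulate a VDR-driven β-lactamase reporter in HEK293T cells over 16 h at 37 °C. Response normalized to 50 nM 1α,25-dihydroxyvitamin D3 = 100%, DMSO = 0%; Hill fitting gives EC50 and maximal response.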

Row | Compound | activation
26 | O=C(O)COc1ccc(Cl)cc1 | -3.07% (inactive)
27 | CCc1nn(C)c(C(=O)NCc2ccc(C(C)(C)C)cc2)c1Cl | 4.6% (inactive)
28 | CCC(CC)Nc1c([N+](=O)[O-])cc(C)c(C)c1[N+](=O)[O-] | -0.114% (inactive)
29 | C1=Cc2cccc3cccc1c23 | -7.31% (inactive)
30 | CCOP(=O)(OCC)Oc1ccc([N+](=O)[O-])cc1 | 11.5% (inactive)
31 | CN(c1c(Br)cc(Br)cc1Br)c1c([N+](=O)[O-])cc([N+](=O)[O-])cc1C(F)(F)F | -9.31% (inactive)
32 | [CH3][Sn]([Cl])([Cl])[Cl] | -1.72% (inactive)
33 | [Cu+2].[O-]c1cccc2cccnc12.[O-]c1cccc2cccnc12 | 14.8% (inactive)
34 | O=C1c2ccccc2C(=O)N1SC(Cl)(Cl)Cl | -2.04% (inactive)
35 | CCC(C)Nc1c([N+](=O)[O-])cc(C(C)(C)C)cc1[N+](=O)[O-] (configuration not stated) | 4.34% (inactive)

Test system: not listed separately
Assay: qHTS assay for small molecule agonists of retinoid X receptor alpha signaling (AID 588544); further: potency means the concentration at half of the fitted maximal effect;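 on activation: 0% = DMSO basal wells and 100% = reference agonist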
Settings: HEK293T RXRa-UAS-bla, beta-lactamase reporter, 18 h; 530 nm emission

Row | Compound | max response
36 | O=C(O)COc1ccc(Cl)cc1 | 18.4%
37 | COc1ccccc1[N+](=O)[O-] | 2.69%
38 | CCC(CC)Nc1c([N+](=O)[O-])cc(C)c(C)c1[N+](=O)[O-] | 4.16%
39 | C1=Cc2cccc3cccc1c23 | -12.5%
40 | c1ccccc1 | -2.6% and -9.93% and -11.1%
41 | CCOP(=O)(OCC)Oc1ccc([N+](=O)[O-])cc1 | -4.35%
42 | CN(C)C=O | 2.34% and -5.07% and -17.6%
43 | [CH3][Sn]([Cl])([Cl])[Cl] | -11.9%
44 | CCC[CH2][Sn]([CH2]CCC)([CH2]CCC)[O][Sn]([CH2]CCC)([CH2]CCC)[CH2]CCC | -23.3%
45 | CCC(C)(c1ccc(O)cc1)c1ccc(O)cc1 | 3.09%
46 | CCC(C)Nc1c([N+](=O)[O-])cc(C(C)(C)C)cc1[N+](=O)[O-] (configuration not stated) | -9.41%

Biological target: Retinoic acid receptor RXR-alpha (Homo sapiens) (UniProt P19793)
Sequence (P19793 whole entry, looked up): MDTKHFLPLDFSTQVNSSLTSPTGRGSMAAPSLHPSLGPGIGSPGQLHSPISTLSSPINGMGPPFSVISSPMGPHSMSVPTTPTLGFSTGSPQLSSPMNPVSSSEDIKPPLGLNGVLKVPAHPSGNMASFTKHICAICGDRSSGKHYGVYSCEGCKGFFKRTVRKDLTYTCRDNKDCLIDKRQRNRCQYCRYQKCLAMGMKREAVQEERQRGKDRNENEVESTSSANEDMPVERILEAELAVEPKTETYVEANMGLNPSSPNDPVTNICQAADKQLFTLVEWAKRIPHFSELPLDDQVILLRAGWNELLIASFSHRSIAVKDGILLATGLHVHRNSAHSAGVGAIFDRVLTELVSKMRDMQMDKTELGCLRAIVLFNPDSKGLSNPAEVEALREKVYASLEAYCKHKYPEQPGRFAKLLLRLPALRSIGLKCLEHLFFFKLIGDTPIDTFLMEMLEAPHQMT
Assay: as above
Settings: HEK293T RXRa-UAS-bla, beta-lactamase reporter, 18 h; series mostly up to 76.7 µM; activation: at the top concentration

Row | Compound | activation | Potency
47 | O=C(O)COc1ccc(Cl)cc1 | -9.97% (inactive) | –
48 | COc1ccccc1[N+](=O)[O-] | 4.33% (inactive) | –
49 | CCC(CC)Nc1c([N+](=O)[O-])cc(C)c(C)c1[N+](=O)[O-] | -13.9% (inactive) | –
50 | C1=Cc2cccc3cccc1c23 | -0.194% (inactive) | –
51 | c1ccccc1 | – | inactive
52 | CCOP(=O)(OCC)Oc1ccc([N+](=O)[O-])cc1 | -15.4% (inactive) | –
53 | [CH3][Sn]([Cl])([Cl])[Cl] | 9.57% (inactive) | –
54 | CCC[CH2][Sn]([CH2]CCC)([CH2]CCC)[O][Sn]([CH2]CCC)([CH2]CCC)[CH2]CCC | – | 0.355 µM (active)
55 | CCC(C)(c1ccc(O)cc1)c1ccc(O)cc1 | -12% (inactive) | –
56 | CCC(C)Nc1c([N+](=O)[O-])cc(C(C)(C)C)cc1[N+](=O)[O-] (configuration not stated) | 5.95% (inactive) | –

Biological target: Thyroid hormone receptor beta (Homo sapiens) (UniProt P10828)
Sequence (P10828 whole entry, looked up): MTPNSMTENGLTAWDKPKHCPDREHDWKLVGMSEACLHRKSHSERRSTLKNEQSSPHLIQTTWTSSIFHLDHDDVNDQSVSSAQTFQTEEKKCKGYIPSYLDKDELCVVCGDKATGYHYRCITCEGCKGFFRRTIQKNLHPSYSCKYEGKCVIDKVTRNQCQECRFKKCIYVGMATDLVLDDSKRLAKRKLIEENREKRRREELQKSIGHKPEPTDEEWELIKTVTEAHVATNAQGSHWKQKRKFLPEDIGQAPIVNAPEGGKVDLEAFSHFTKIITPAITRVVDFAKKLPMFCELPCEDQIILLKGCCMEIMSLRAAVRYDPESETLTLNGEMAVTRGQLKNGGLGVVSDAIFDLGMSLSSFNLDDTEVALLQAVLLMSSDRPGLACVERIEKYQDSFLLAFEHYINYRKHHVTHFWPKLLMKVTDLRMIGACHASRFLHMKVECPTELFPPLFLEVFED
Assay: qHTS assay for small molecule agonists of thyroid hormone receptor beta signaling (AID 588545);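 further: 0% = DMSO only and 100% = 10 nM T3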
Settings: TR-UAS-bla GripTite HEK 293, beta-lactamase ratio, agonist mode, 18 h; series mostly up to 76.7 µM; activation: at the top concentration
Procedure, shortened: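 TR-UAS-bla GripTite HEK 293 cells (2500/well, medium with 2% charcoal/dextran FBS) were treated in agonist mode for 18 h at 37 C, titrated. Beta-lactamase was read by CCF4 ratio after 2 h; normalized to 10 nM T3 (100%) and DMSO, Hill-fitted for EC50 and efficacy.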

Row | Compound | activation
57 | O=C(O)COc1ccc(Cl)cc1 | -8.16% (inactive)
58 | CCOC(=O)[C@H](C)Oc1ccc(Oc2nc3ccc(Cl)cc3o2)cc1 | -9.4% (inactive)
59 | CCC(CC)Nc1c([N+](=O)[O-])cc(C)c(C)c1[N+](=O)[O-] | -5.78% (inactive)
60 | C[Si](Cn1cncn1)(c1ccc(F)cc1)c1ccc(F)cc1 | -3.95% (inactive)
61 | C1=Cc2cccc3cccc1c23 | 3.32% (inactive)
62 | CCOP(=O)(OCC)Oc1ccc([N+](=O)[O-])cc1 | 2.4% (inactive)
63 | [Cu+2].[O-]c1cccc2cccnc12.[O-]c1cccc2cccnc12 | 22% (inactive)
64 | CCC(C)Nc1c([N+](=O)[O-])cc(C(C)(C)C)cc1[N+](=O)[O-] (configuration not stated) | 10.7% (inactive)

Test system: not listed separately
Assay: qHTS assay for small molecule antagonists of retinoid X receptor alpha signaling (AID 588546);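 further: cells stimulated with 9-cis-retinoic acid as agonist; on the % scale 0 is the no-effect control and ±100 the full control effect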
Settings: HEK293T RXRa-UAS-bla, beta-lactamase ratio, antagonist mode; measured here: W530 green channel, cytotoxicity proxy
Procedure, shortened: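 Beta-lactamase reporter inhibition, read as CCF4 fluorescence ratio (ex 405, em 460/530 nm) after 2 h at RT. HEK293T UAS-bla cells, 2500/well, were stimulated with 9-cis-RA at 500 or 100 nM final alongside test compound for 18 h at 37 C.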

Row | Compound | max response [%]
65 | O=C(O)COc1ccc(Cl)cc1 | 0.278
66 | CN(c1c(Br)cc(Br)cc1Br)c1c([N+](=O)[O-])cc([N+](=O)[O-])cc1C(F)(F)F | -24
67 | [CH3][Sn]([Cl])([Cl])[Cl] | -11
